Experimental data published in PubChem BioAssay (NCATS).
Results filed as inconclusive are left out. The source made the active and inactive calls. Calls follow the shape of the dose curve; as a rule, active = well fitted curve in the direction sought with a large enough effect; inconclusive = small, poorly fitted or top-dose-only effect, or another doubt; inactive = no such curve, though single readings can be large; an effect the other way counts as inactive or inconclusive.

Key:
[1] = qHTS to identify inhibitors of the type 1 interferon - major histocompatibility complex class I in skeletal muscle: primary screen against the NCATS Pharmaceutical Collection (AID 1347407); conditions: human skeletal muscle cells, IFN-b-induced MHC-I HiBiT luminescence, 24 h; series mostly up to 45.9 µM;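 also: luminescence of HiBiT knocked into endogenous HLA-B as interferon-induced MHC class I level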
Method in brief: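 Compounds […] were added to CRISPR-engineered HLA-B-HiBiT C25cl48 human myoblasts with 4.0 ng/ml IFN-beta. After 24 hrs at 37 C, cells were lysed and HiBiT luminescence measured.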

[2] = target: Protein phosphatase 1D (Homo sapiens) (UniProt O15297); test: RapidFire Mass Spectrometry qHTS Assay for Modulators of WT P53-Induced Phosphatase 1 (WIP1) (AID 1347424); conditions: WIP1 dephosphorylation of phosphopeptide, RapidFire MS; series mostly up to 63 µM
Method in brief: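 RapidFire MS readout of dephosphorylated VEPPL-S-QETFS product, with 1 uM isotope-labelled peptide standard. Reaction: 10 nM WIP1, 2 uM phosphopeptide substrate, 5 min, room temperature, after 1 h compound preincubation; stopped with 0.5% formic acid.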

[3] = target: Protein phosphatase 1D (Homo sapiens) (UniProt O15297); test: Rhodamine-PBP qHTS Assay for Modulators of WT P53-Induced Phosphatase 1 (WIP1) (AID 1347425); conditions: recombinant WIP1, Rhodamine-PBP phosphate fluorescence, real-time; series mostly up to 57.5 µM
Method in brief: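 WIP1 (5 nM final) was preincubated with compound for 1 hour at room temperature. It then dephosphorylated 10 uM VEPPL-pS-QETFS peptide in Tris-HCl pH 7.5 with 30 mM MgCl2. Released Pi was detected by 10 uM Rh-PBP fluorescence (ex 525/em 598 nm) read at 1-min intervals for 11 min, as delta f1 - f0.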

[4] = Primary qHTS for inhibitors of La Crosse Virus (LACV) - induced cell death in SH-SY5Y cells (AID 1508616); conditions: SH-SY5Y LACV cytopathicity rescue, ATP luminescence, 6 d; series mostly up to 4.29 µM;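 also: top concentration of the series differs between compounds; higher means more rescue of cells from virus-induced death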
Method in brief: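 SH-SY5Y, 6000 cells/well; cpd via pin tool in DMSO; LACV 0.01 MOI; 6 d 37C 5% CO2; ATPLite, 5 min RT; luminescence normalized to ±virus DMSO controls.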

[5] = qHTS for Inflammasome Signaling Inhibitors: IL-1-beta AlphaLISA screen against the NCATS CANVASS Library (AID 1347379); conditions: THP-1 LPS/ATP, IL-1B AlphaLISA secretion, 16 h; series mostly up to 19.2 µM;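 also: human THP-1 cells primed with LPS then triggered with ATP; secreted IL-1B measured as AlphaLISA emission at 615 nm; lower signal means less IL-1B release which is the wanted effect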
Method in brief: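 Secreted IL-1B from human THP-1 cells quantified by AlphaLISA 16 hr after compound addition (final up to 57.5 uM). A 1 hr compound pretreatment preceded inflammasome activation with 250 ng/mL LPS plus 1.25 mM ATP (final).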

[6] = Inflammasome Signaling qHTS Counterscreen: IL-1-beta AlphaLISA counterscreen against the NCATS CANVASS Library (AID 1347381); conditions: Purified IL-1beta AlphaLISA signal interference counterscreen; series mostly up to 19.2 µM;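 also: cell-free check with purified IL-1β in medium and no THP-1 cells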
Method in brief: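 Purified IL-1-beta (4 pg/well) + compound, 11-pt conc. series; acceptor beads 6 ug/mL + biotin-Ab 0.6 nM final, 1 h RT; SA-donor 24 ug/ml final, 30 min dark RT; read ex 680/em 615.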

[7] = Cytotoxicity qHTS for assessment of Hepg2 cells membrane integrity screened against the NCATS CANVASS Library (AID 1347387); conditions: HepG2 LDH release (CytoTox-ONE) fluorescence, 5 h; series mostly up to 15.4 µM
Method in brief: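 Cells were seeded at 2000 per well and left overnight to attach. Compounds were pin-transferred to give 0.59 nM - 46 uM in an 11-point series and incubated 5 hr at 37C. CytoTox-ONE reagent was added and, after 10 min at room temperature, fluorescence (ex 560, em 590 nm) was read.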

[8] = qHTS for Activators of p53 Stress Response Pathway screened against the NCATS CANVASS Library (AID 1347388); conditions: p53RE-bla HCT-116, beta-lactamase reporter, 16 h; series mostly up to 15.4 µM
Method in brief: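 p53RE-bla HCT-116 cells (4000/well) were pre-incubated for 5 h, then treated with compound (11 points) for 16 h at 37C. After 2 h with CCF4, the 460/530 nm ratio gave reporter activation; CellTiter-Glo measured viability.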

[9] = qHTS assay for small molecule disruptors of mitochondrial membrane potential screened against the NCATS CANVASS Library (AID 1347389); conditions: HepG2 mitochondrial membrane potential, m-MPI red/green ratio, 1.5 h; series mostly up to 15.4 µM; also: nearly all actives have a fitted effect of over 60% in size
Method in brief: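 Mitochondrial depolarization in HepG2 cells is scored as a falling aggregate-to-monomer fluorescence ratio after 1 hr compound exposure and 30 min staining with Mito-MPS dye at 37C, each compound tested as an 11-point titration.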

[10] = Secretion counterscreen for inhibitors of the SERCaMP assay screened against the NCATS CANVASS Library (AID 1347390); conditions: SH-SY5Y constitutive GLuc secretion, luminescence, 20 h; series mostly up to 25.5 µM;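 also: light from luciferase secreted into medium read as a measure of general secretion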
Method in brief: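 Counterscreen for secretory-pathway interference: after 4 h attachment, SH-SY5Y-GLuc cells were exposed 20 hours to compounds (final 0.001 - 77 uM), then coelenterazine added and GLuc luminescence recorded; Brefeldin A served as control.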

[11] = qHTS for activators of Nrf2/ARE signaling pathway screened against the NCATS CANVASS Library (AID 1347391); conditions: ARE-bla HepG2, beta-lactamase reporter, 16 h; series mostly up to 15.4 µM; also: nearly all actives have a fitted effect of over 60% in size
Method in brief: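 Beta-lactamase reporter signal, read as 460 and 530 nm emission under 405 nm excitation after 2 h CCF4 loading, reflected ARE activation in HepG2 cells treated 16 h with an 11-point series.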

[12] = qHTS for activators of dead-cell proteases activity screened against the NCATS CANVASS Library (AID 1347392); conditions: HepG2 cytotoxicity, dead-cell protease luminescence, 5 h; series mostly up to 15.4 µM;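 also: luminescence from protease leaking out of membrane-damaged cells cleaving impermeant substrate; rising signal means more cytotoxicity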
Method in brief: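 HepG2, 2000 cells/well, 18 h attach; cpd 11-pt, 5 h 37C 5% CO2; CytoTox-Glo (AAF-aminoluciferin) 15 min RT; luminescence read.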

[13] = qHTS for inhibitors of ER calcium dysfunction: SERCaMP assay screened against the NCATS CANVASS Library (AID 1347393); conditions: SH-SY5Y GLuc-SERCaMP secretion, thapsigargin, luminescence; series mostly up to 25.5 µM;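 also: lower secreted reporter signal means inhibitor of ER calcium depletion; nearly all actives have a fitted effect of over 40% in size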
Method in brief: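 SH-SY5Y GLuc-SERCaMP, 1000 cells/well, 4 h attach; cpd 16 h, 37C/5% CO2; thapsigargin (added as 6x 600 nM) 4 h; coelenterazine; luminescence. Reduced reporter release = ER Ca stabilization.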

[14] = Vero-766 cells viability qHTS against the NCATS CANVASS Library: Counterscreen for Zika virus inhibition assay (AID 1347394); conditions: Vero 766 viability, CellTiter-Glo luminescence, 72 h; series mostly up to 15.4 µM; also: nearly all actives have a fitted effect of over 60% in size
Method in brief: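 CellTiter Glo luminescence measured cytotoxicity after 72 h at 37C in uninfected Vero 766 cells, plated at 1000 cells/well. Compounds were applied in an 11-point series. Wells without cells defined 100% inhibition.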

[15] = qHTS for inhibitors of Wild type Zika virus screened against the NCATS CANVASS Library (AID 1347396); conditions: Vero cells, Zika virus CPE, CellTiter-Glo, 72 h; series mostly up to 15.3 µM;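 also: ATP luminescence of surviving cells so rescue from viral cell killing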
Method in brief: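 Vero 766 (African green monkey) cells, 1000 per well, attached overnight, then compounds were added in an 11-point series before wild-type Zika virus infection. After 72 h at 37C, cell viability was read as CellTiter Glo luminescence.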

[16] = Viability qHTS for inhibitors of the SERCaMP assay screened against the NCATS CANVASS Library (AID 1347400); conditions: SH-SY5Y SERCaMP cells viability, CellTiter-Glo, 48 h; series mostly up to 30.7 µM; also: nearly all actives have a fitted effect of over 70% in size
Method in brief: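 Seed SH-SY5Y-GLuc SERCaMP MJH297 cells at 1000 per well, incubate 4 h, add compounds across an 11-point range, incubate 48 h at 37C, then add CellTiter-Glo and read luminescence.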

[17] = Redox Reaction Profiling qHTS: Assay Interference Panel against the NCATS CANVASS Library (AID 1347401); conditions: resazurin-DTT redox cycling, fluorescence, 15 min; series mostly up to 19.1 µM
Method in brief: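 Fluorescence read-out (525 nm excitation, 598 nm emission) at time zero and after 15 min in the dark tracked resorufin formation. Mix: 5 uM resazurin, 200 uM DTT, HEPES pH 7.3 buffer with NaCl.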

[18] = target: Calcium and integrin-binding protein 1 (Homo sapiens) (UniProt Q99828); test: Primary qHTS for Identification of Calcium Integrin Binding Protein 1 (CIB1) Competitor (AID 1508620); conditions: CIB1-GST / FITC-alphaIIb peptide fluorescence polarization; series mostly up to 114 µM;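 also: GST tagged CIB1 binding a fluorescein labelled alphaIIb integrin peptide tracer; top concentration of the series differs between compounds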
Method in brief: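 Fluorescence polarization competition: GST-tagged CIB1 (1 uM final) preincubated with compound 15 min at room temperature, then FITC-labelled alphaIIb peptide (100 nM final) added. After 15 min at room temperature, polarization read at Ex 480/Em 540.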

[19] = qHTS to identify inhibitors of the type 1 interferon - major histocompatibility complex class I in skeletal muscle: primary screen against the NCATS Mechanism Interrogation Plate v5.0 (MIPE) Libary (AID 1347411); conditions: iHSKM cells + IFN-b, HiBiT-tagged MHC-I luminescence, 24 h; series mostly up to 45.8 µM; also: nearly all actives have a fitted effect of over 65% in size
Method in brief: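 Seed engineered human myoblasts (HLA-B HiBit) in medium without dexamethasone containing 4 ng/ml IFN-beta; after 1 hr add compound titrations (top 46 uM final). Incubate 24 hrs at 37 C, lyse 10 min with HiBiT reagent, read luminescence.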

Measured: outcome

Sequence of Protein phosphatase 1D (Homo sapiens) (O15297 whole entry, looked up): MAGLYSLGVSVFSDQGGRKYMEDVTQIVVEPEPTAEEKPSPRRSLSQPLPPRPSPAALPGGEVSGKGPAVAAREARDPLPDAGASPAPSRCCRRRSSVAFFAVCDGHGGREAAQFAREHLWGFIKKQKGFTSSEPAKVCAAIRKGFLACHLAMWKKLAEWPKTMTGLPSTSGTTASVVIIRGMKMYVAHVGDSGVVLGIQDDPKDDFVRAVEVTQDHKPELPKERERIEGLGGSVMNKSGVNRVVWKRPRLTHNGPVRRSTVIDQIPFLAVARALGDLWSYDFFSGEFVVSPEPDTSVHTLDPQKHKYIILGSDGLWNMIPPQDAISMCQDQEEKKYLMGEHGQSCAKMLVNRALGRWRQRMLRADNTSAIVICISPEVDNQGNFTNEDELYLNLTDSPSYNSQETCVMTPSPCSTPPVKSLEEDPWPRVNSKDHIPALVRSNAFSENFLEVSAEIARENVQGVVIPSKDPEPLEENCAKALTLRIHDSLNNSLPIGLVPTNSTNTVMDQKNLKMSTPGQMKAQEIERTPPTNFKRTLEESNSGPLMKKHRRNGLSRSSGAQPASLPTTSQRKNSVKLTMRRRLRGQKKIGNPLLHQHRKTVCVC
Sequence of Calcium and integrin-binding protein 1 (Homo sapiens) (Q99828 whole entry, looked up): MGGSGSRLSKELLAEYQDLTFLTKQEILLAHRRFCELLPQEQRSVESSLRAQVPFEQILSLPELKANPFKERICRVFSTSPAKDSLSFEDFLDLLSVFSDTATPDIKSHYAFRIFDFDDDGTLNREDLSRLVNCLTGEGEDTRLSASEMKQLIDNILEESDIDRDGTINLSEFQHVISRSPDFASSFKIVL

CN1C[C@@H]2C[C@H]1CN2c1cc2c(cc1F)c(=O)c(C(=O)O)cn2C1CC1
inactive: [1] | [2] | [3]

NC(N)=NS(=O)(=O)c1ccc(N)cc1
inactive: [1] | [2] | [3] | [4]

CC[N+](CC)(CC(=O)Nc1c(C)cccc1C)Cc1ccccc1
inactive: [1] | [2] | [3] | [4]

CCCCCCCCCCCCCCCCN
inactive: [1] | [2] | [3] | [4]

O=S1(=O)OC(c2ccc(O)cc2)(c2ccc(O)cc2)c2ccccc21
inactive: [1] | [2] | [3]

FC(F)(F)C(Cl)Br (configuration not stated)
inactive: [1] | [2] | [3] | [4]

C1CCN2C[C@@H]3C[C@@H](CN4CCCC[C@@H]34)[C@H]2C1
inactive: [1] | [2] | [3] | [4]

CC1CCN(CCCC(=O)c2ccc(F)cc2)CC1
inactive: [1] | [2] | [3] | [4]

C[C@@H]1O[C@@H](OC[C@H]2O[C@@H](Oc3c(-c4ccc(O)c(O)c4)oc4cc(O)cc(O)c4c3=O)[C@H](O)[C@@H](O)[C@@H]2O)[C@H](O)[C@H](O)[C@H]1O
not listed: [19]
inactive: all other assays above

OCCN1C[C@H](O)[C@@H](O)[C@H](O)[C@H]1CO
inactive: [1] | [19] | [2] | [3] | [18]

Cc1cccc(C)c1NC(=O)CC12CCCN1CCC2
inactive: [1] | [2] | [3] | [4]
